In the library only some 4.1% were active in any assay of this set; here they are far more common.
tim23-1 inh – growth inhibitors of tim23-1 mutant yeast, primary screen, luminescence, uHTS; 330,000 compounds, 1.3% hits; inhibition, % at 20 µM; S. cerevisiae tim23-1 growth, BacTiter-Glo luminescence, 24 h;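 active = growth inhibition of the mutant yeast at or above 50%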;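 note: temperature-sensitive mutant grown at 25 °C; plate controls were DMSO-treated mutant yeast for no effect and medium wells lacking yeast for full effect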
tim10-1 inh – growth inhibitors of tim10-1 mutant yeast, primary screen, luminescence, uHTS; S. cerevisiae tim10-1 ts strain growth, BacTiter-Glo, 24 h; inhibition, % at 20 µM; 330,000 compounds, 2.2% hits; AID 463190, 2010;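 active = inhibition of at least 40%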;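 note: mutant grown at 25 °C; 0% = DMSO wells with yeast and 100% = wells holding no yeast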
NALP1 inh – NALP1 inflammasome inhibitors in reconstituted yeast, colorimetric, S. cerevisiae, triplicate retest; 280,000 compounds, 0.61% hits; inhibition, % at 10 µM; S. cerevisiae NALP1/ASC/caspase-1 growth, X-gal OD620, 72 h; in the data active = inhibition mostly above about 24%, no sharp cut-off; inactive = mostly below about 32%
PfHsp90 yeast 2 – growth inhibition of PfHsp90-expressing yeast, primary screen, antimalarial PfHsp90 inhibitor project, S. cerevisiae, BacTiter-Glo luminescence, single point, set 2; BacTiter-Glo ATP, 48 h; yeast lacking PDR1 and PDR3 efflux regulators; inhibition, % at 9.4 µM; 310,000 compounds, 0.32% hits; AID 504621, 2011;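 active = every replicate shows inhibition above about 80%, whatever the replicate mean, limit read from the data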;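 note: 0% = DMSO neutral controls and 100% = 20 µM radicicol positive controls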
TIM10 inh – growth inhibitors of isogenic TIM10 control yeast, primary screen, counter-screen for tim10-1 yeast inhibitor project, luminescence, uHTS; S. cerevisiae TIM10 strain growth, BacTiter-Glo luminescence, 24 h; inhibition, % at 10 µM; 330,000 compounds, 1.4% hits; AID 463195, 2010;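 active = inhibition of 40% or more at the single tested concentration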;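 note: wild-type TIM10 isogenic control strain grown at permissive 25 °C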
NALP3 yeast inh – NALP3 inflammasome inhibitors in reconstituted yeast, primary screen, luminescence, uHTS; inhibition, % at 10 µM; AID 2825, 2010; 330,000 compounds, 0.39% hits; Yeast reconstituted NLRP3/ASC/caspase-1, beta-gal luminescence, 24 h;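 active = inhibition of 50% or more; inactive = inhibition below 50%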;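 note: plate controls were induced DMSO wells for no effect and uninduced yeast grown without galactose for full effect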
tim10-1 conf – growth inhibitors of tim10-1 mutant yeast, confirmation, single concentration, luminescence, S. cerevisiae; shares compounds with tim10-1 inh; S. cerevisiae tim10-1 ts strain growth, BacTiter-Glo, 24 h; inhibition, % at 20 µM; 7,400 compounds, 56% hits;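 active = inhibition of yeast growth at or above a set limit in either of two repeat tests at 20 µM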;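 note: tim10-1 mutant grown at permissive 25 °C to find synthetic lethal compounds; 0% = DMSO yeast wells and 100% = medium wells without yeast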
tim10 confirm – growth inhibitors of wild-type TIM10 yeast, confirmation, counter-screen for tim10-1 synthetic lethality project, single concentration, luminescence, S. cerevisiae; S. cerevisiae tim10 strain growth, BacTiter-Glo luminescence, 24 h; inhibition, % at 10 µM; 4,600 compounds, 63% hits; shares compounds with TIM10 inh; AID 463215, 2010;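 active = inhibition of yeast growth at or above a set limit in either of two replicates at 10 µM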;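 note: this counterscreen used the strain with wild-type TIM10; 0% = yeast with DMSO and 100% = medium wells lacking yeast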
tim23-1 conf – tim23-1 mutant yeast growth inhibitors, confirmation, luminescence, single concentration; shares compounds with tim23-1 inh; S. cerevisiae tim23-1 growth, BacTiter-Glo luminescence, 24 h; inhibition, % at 20 µM; 4,400 compounds, 83% hits; AID 463218, 2010;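 active = inhibition above about 39% in either of two replicate wells at 20 µM, limit read from the data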;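 note: temperature-sensitive tim23-1 mutant grown at 25 °C; 0% = DMSO wells with yeast and 100% = medium wells without yeast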
The depositor's hits bear a star; / = no result given.

SMILES | tim23-1 inh | tim10-1 inh | NALP1 inh | PfHsp90 yeast 2 | TIM10 inh | NALP3 yeast inh | tim10-1 conf | tim10 confirm | tim23-1 conf
CN(/N=C/c1ccc(O)cc1O)c1ncc(C(F)(F)F)cc1Cl | 62* | 45* | 7 | -43 | 11 | 32 | 25 | / | 56*
CCOc1ccccc1C(=O)Nc1ccc2c(c1)C(=O)NC2=O | 1 | 5 | 0 | -6 | -1 | 16 | / | / | /
CCOC(=O)c1c(C)[nH]c(C)c1C(=O)COC(=O)c1cccs1 | 13 | 11 | / | -20 | 3 | 9 | / | / | /
c1ccc(-c2noc(CN3CCN(c4ccccc4)CC3)n2)cc1 | 23 | 5 | 0 | 8 | 0 | 2 | / | / | /
O=C1SC(SCc2ccccc2)=N/C1=C\c1ccco1 | 54* | 57* | 18 | -19 | 43* | 10 | 40* | 49* | 58*
Cc1nnc(N2C(=O)c3cccc4c([N+](=O)[O-])ccc(c34)C2=O)s1 | 67* | 85* | 3 | 11 | 36 | 10 | 64* | / | 68*
Cn1c(N2CCN(C(=O)Nc3ccc(F)cc3)CC2)nc2ccccc21 | -2 | -11 | 12 | 14 | 7 | 14 | / | / | /
Cc1noc(/C=C/c2ccccn2)c1[N+](=O)[O-] | 62* | 53* | 41* | -56 | 51* | 29 | 62* | 58* | 54*
CCC(C(=O)O/N=C(\N)c1ccc(C)cc1)c1ccccc1 (centres undefined) | 54* | 69* | -14 | 13 | 64* | 1 | 61* | -15 | 68*
CC(C)Cc1ccc(CN2CCCC(NC(=O)CSc3nncn3C)C2)cc1 (centres undefined) | -4 | 10 | 9 | / | 6 | 5 | / | / | /
Cc1ccc(-c2cc(C(=O)N3N=C(C(F)F)CC3(O)C(F)F)c3ccccc3n2)cc1C (centres undefined) | 52* | 50* | -15 | 113* | 27 | 21 | 17 | / | 5
Cc1ccc(/C(N)=N/OC(=O)CCC2CCCC2)cc1 | 72* | 58* | -5 | -7 | 63* | 14 | 46* | 75* | 55*
Cc1ccc(NC(=O)c2nc(S(=O)(=O)Cc3ccccc3C)ncc2Cl)cc1C | 68* | 42* | -13 | -14 | -33 | 14 | -54 | / | 60*
Cc1nnc(C)n1/N=C/c1c(O)ccc2ccccc12 | -2 | -9 | 7 | -12 | 17 | 8 | / | / | /
COC(=O)C1C2CCCCC1C(=O)O2 (centres undefined) | / | / | / | 29 | / | / | / | / | /
Cc1ccc(C2CC(C(F)(F)F)n3ncc(C(N)=O)c3N2)cc1 (centres undefined) | 10 | 2 | -41 | -5 | -4 | 1 | / | / | /
O=C(NC(=S)Nc1ccccc1Br)C1CCC1 | 58* | 40* | 10 | 3 | 38 | 20 | 25 | / | 40*
CCOC(=O)c1c(N)sc2c(O)c(Br)ccc12 | 52* | 50* | 17 | -38 | 53* | -15 | 50* | 47* | -24
COc1cccc(C(=O)O/N=C(\N)c2ccc([N+](=O)[O-])cc2)c1 | 1 | 27 | -24 | 26 | -4 | 4 | / | / | /

Source: PubChem BioAssay
